SARS PLpro yeast = inhibitors of SARS-CoV papain-like protease in yeast; S. cerevisiae expressing SARS-CoV PLpro, growth rescue; Potency, µM (top dose mostly 32.9 µM), usual class: activators; actives 0.19% (n = 330,000); AID 485353; calls by dose curve; further: nearly all actives have a fitted effect of over 55% in size
Pf growth 96h = P. falciparum growth inhibition at 96 hours. P. falciparum luciferase reporter growth, 96 h. Potency, µM (top dose mostly 28.7 µM), hits mostly inhibitors. AID 504834. actives 6.9% (n = 320,000)
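96 h incubation, 37 C, 5% CO2, of luciferase-reporter P. falciparum-infected RBCs (2% hematocrit, 0.05% parasitemia final) with test compounds; endpoint luminescence.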
Pf growth 48h = P. falciparum growth inhibition at 48 hours (one generation). Potency, µM (top dose mostly 28.7 µM), hits mostly inhibitors. P. falciparum luciferase growth in erythrocytes, 48 h. actives 5.9% (n = 310,000)
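Luciferase-expressing parasites in RBCs, 2% Hct / 0.1% parasitemia final; RPMI 1640 + 0.5% Albumax; 37 C, 5% CO2, one generation; luminescence read-out, lower signal = inhibition.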
AMA1-RON2 inh = disrupts binding of P. falciparum AMA1 to RON2. actives 0.2% (n = 360,000). AlphaScreen AMA1-biotinylated RON2 peptide binding. Potency, µM (top dose mostly 58.2 µM), actives largely listed as inhibitors. AID 720542; further: nearly all actives have a fitted effect of over 45% in size
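AMA1 (3D7) with his tag at 25 nM final met compounds first, then biotinylated RON2 peptide at 25 nM; detection used donor plus acceptor beads, 10 µg/mL apiece, read by AlphaScreen after 30 min at room temperature.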
Numbers stand for hits; 0 = inactive; ? = inconclusive; - = no result shown; [ ] = another dose, or the depositor's remark. A selection: hits, their analogues and other compounds. The true share with any hit is near 9.4%. Unless noted, the call rests on the fitted dose curve; in most records, active means well fitted curve in the direction sought with a large enough effect; inconclusive means small, poorly fitted or top-dose-only effect, or another doubt; inactive means no such curve, though single readings can be large; an effect the other way counts as inactive or inconclusive.

SMILES	SARS PLpro yeast	Pf growth 96h	Pf growth 48h	AMA1-RON2 inh
c1ccc(CN2CCC(N3CCN(Cc4ccc5c(c4)OCO5)CC3)CC2)cc1	0	?	14.7µM	0
O=C(c1ccc(NC2=NC3CS(=O)(=O)CC3S2)cc1)N1CCN(C(=O)c2ccco2)CC1 (stereo not drawn)	0	0	0	0
COC(=O)C1=C(c2c(C)noc2C)C[C@@H]2CC[C@H]1N2C(=O)NCCOc1ccccc1Cl	0	0	?	0
CCN(C(=O)c1ccc(C(C)(C)C)cc1)c1nnc(Cn2nnc3ccccc32)s1	0	0	10µM	0
Cc1cccc(-c2nc3c(c(SCC(=O)N4CCOCC4)n2)Cc2c(CO)cnc(C)c2O3)c1	0	0	5.9µM	0
CCOc1ccc(CCNC(=O)CN2C(=O)NC3(CCCCCC3)C2=O)cc1OCC	0	?	13.1µM	0
CCCCN1C(=N)C(CC)(CC)C(=O)NC1=O	0	15µM	0	0
CC(C)Sc1cc(N2CCCC2)nc(-c2ccccc2)n1	0	?	?	0
COCCn1c(SCC(=O)Nc2cc(C)on2)nc2cc(Cl)ccc2c1=O	0	?	?	0[11.6 µM]
CC1CCN(C(=O)CSc2nc(N)c3c4c(sc3n2)CN(C)CC4)CC1	0	0.828µM	2.33µM	0
C/C(=N\NC(=O)COc1ccccc1-c1ccccc1)c1ccccn1	0	?	2.1µM	0
Cc1ccc2c(CN3CCOCC3)cc(=O)oc2c1	0	0	0	0
COc1ccccc1-n1cc(C(=O)NCC(=O)NCc2ccc(F)cc2)c2ccccc2c1=O	0	?	0	0
COC(=O)c1cccc(NC(=O)c2cc3ccccc3o2)c1	0	0	9.28µM	0
CCOC(=O)c1cnn(Cc2ccc(C)cc2)c1N	0	0	0	0
CCNS(=O)(=O)c1ccc(CCC(=O)NCc2ccccn2)cc1	0	0	0	0
COC(=O)CNC(c1ccccc1)c1cc(Br)ccc1NC(C)=O (stereo not drawn)	0	0	0	0
CC(C)Cc1nc(N2CCN(C(=O)c3ccco3)CC2)c(C#N)c2c1CCCC2	0	0	?	0
CCOCCCNC(=O)C1CCN(S(=O)(=O)N2CCCC2)CC1	0	0	0	0
O=c1c2cnn(-c3ccccc3)c2nc(-c2cccs2)n1-c1cccc(Cl)c1	0	?	13µM	0
CCOc1ccc(CCNC(=O)CN2CCN(Cc3ccc(F)cc3)C2=O)cc1OCC	0	0	-	0
CCCCCCn1c(COc2ccccc2F)nnc1SCC(=O)N1c2ccccc2NC(=O)C1(C)C	0	8.3µM	13µM	0
Cc1oc2ccc(O)cc2c1C(=O)c1ccc(Br)cc1	-	-	-	0
Cc1ccc(S(=O)(=O)N(CC(=O)NCc2ccco2)C2CCCCC2)cc1	0	?	?	?
CCOC(=O)C1=C(CN2CCN(C(=O)c3ccco3)CC2)NC(=O)NC1c1ccc(Cl)cc1 (stereo not drawn)	0	?	3.7µM	0
SMILES	SARS PLpro yeast	Pf growth 96h	Pf growth 48h	AMA1-RON2 inh
CCN1CCN(C(=O)c2cc3c(=O)oc4ccc(C)cc4c3s2)CC1	0	0	0	0
COc1cccc(C(C(=O)NC(C)(C)C)N(Cc2ccc(C)cc2)C(=O)CCC(=O)Nc2cc(C)on2)c1OC (stereo not drawn)	0	?	?	0
CCCS(=O)(=O)N1CCCC(C(=O)NCCN(CC)c2ccccc2)C1 (stereo not drawn)	0	13µM	?	0
CCCS(=O)(=O)N1CCC(C(=O)NCc2ccccc2Cl)CC1	0	10µM	0	0
COCCn1c(SCC(=O)N(C(C)C)C(C)C)nnc1-c1cc2ccccc2cc1O	0	?	?	0
CCC1=C(OC(=O)N(CC)CC)N2C(=O)OC(=NCCOC)[C@]2(Cc2ccccc2)[C@H]2C1=CC[C@H]1C(=O)NC(=O)[C@H]12	0	?	9.28µM	0
Cc1ccc2cc(CN(Cc3ccco3)C(=O)NCc3ccccc3)c(=O)[nH]c2c1C	0	12µM	0	0
C=CCN1CCc2cc(O)c(O)cc2C(c2ccccc2)C1 (stereo not drawn)	-	?	11.7µM	0
CC(C)Cn1c(SCC(=O)N2CCc3ccccc3C2)nc2cc(Cl)ccc2c1=O	0	4.65µM	?	0
CCOc1ccccc1NC(C)C(=O)Nc1cc(C(F)(F)F)ccc1N1CCOCC1 (stereo not drawn)	0	0.294µM	0.586µM	?
COc1ccc(-n2cnc3cc(C(=O)N4CCOCC4)ccc32)cc1	0	0	0	0
Cc1cccc(C)c1NC(=S)N=Nc1c(O)n(C)c2ccc(S(=O)(=O)N3CCOCC3)cc12	0	?	?	0
CN(C)c1ccc(CNC(=O)CCS(=O)(=O)c2ccc3c(c2)n(C)c(=O)c(=O)n3C)cc1	0	0	0	0
C=CCN1C(=O)C2C(C(=O)NCc3ccccc3)C3(C)C=CC2(O3)C1C(=O)NC(C)(C)C (stereo not drawn)	0	0	0	0
COCCN(CCOC)Cc1cc(=O)oc2cc(OC)c(Cl)cc12	-	-	-	0
NNc1nc2c(-c3ccc(Cl)cc3)nnn2c2ccccc12	0	0	?	0
COc1ccc(OC)c(NC(=O)c2nnn(Cc3ccccc3C)c2N)c1	0	?	12µM	0
CCc1ccc(C(=O)COC(=O)c2cncc(Br)c2)cc1	0	0	16.5µM	0
Cc1ccc(CSCCNC(=O)c2ccccc2)cc1	0	0	?	0
COc1ccccc1CCn1c(N)c(C#N)c2nc3ccccc3nc21	0	?	9.3µM	0
O=C1C(=O)N(CCN2CCOCC2)C(c2ccncc2)/C1=C(/O)c1ccc2c(c1)OCO2 (stereo not drawn)	0	8.3µM	0	0
CC(=O)c1ccc(NC(=O)c2cc(C)no2)cc1	0	0	0	0
CCCC(=O)Nc1nnc(Sc2ccc(N(C)C)cc2)s1	0	0	0	0
CN(C)C1(CNC(=O)c2ccc(NS(=O)(=O)c3ccc(Cl)c(Cl)c3)cc2)CCCCC1	0	13µM	12µM	0
COc1cccc(-c2cnc(C(O)c3cc(Cl)cc(Cl)c3)[nH]2)c1 (stereo not drawn)	-	-	-	0
SMILES	SARS PLpro yeast	Pf growth 96h	Pf growth 48h	AMA1-RON2 inh
CN1CCN(C2=Cc3cc(Cl)ccc3Sc3cc(F)ccc32)CC1	0	?	4.65µM	?
O=C(c1ccccc1Cl)N1N=C(c2ccc(Br)cc2)CC1c1nc2ccccc2[nH]1 (stereo not drawn)	0	0	0	0
COc1ccc(CNCCC(c2ccccc2)c2ccc(OC(C)C)cc2)cc1OC (stereo not drawn)	0	?	9.28µM	0
CCOc1ccc(N2CC(C(=O)Nc3ccc(OC)c(S(=O)(=O)N4CCCCC4)c3)CC2=O)cc1 (stereo not drawn)	0	?	?	0
COc1ccc(-n2c(CCc3ccccc3)nnc2SCC(=O)c2ccccc2)cc1	0	0	?	0
Clc1ccc2c(c1)C(C1=NCCN1)c1ccccc1CS2 (stereo not drawn)	0	0	?	0
O=C(N/N=C/c1ccccc1O)c1cccc2ccccc12	?	0	11.7µM	0
COc1ccc(OCCOC(=O)C(C)NS(=O)(=O)c2ccc(NC(C)=O)cc2)cc1 (stereo not drawn)	0	0	0	0
CCn1c(C)cc(/C=C2/NC(=O)N(Cc3ccccc3F)C2=O)c1C	0	9.3µM	12µM	0
